Hits are enriched below; roughly 3.5% of the tested compounds scored in any of these assays.
Pf apPOL block = Pf-apPOL inhibitors, biochemical, fluorescence | inhibition, % at 10 µM | Plasmodium falciparum apicoplast DNA polymerase (apPOL) | Recombinant Pf-apPOL, molecular beacon fluorescence, 1.5 h | 0.25% of 210,000 active
mHTT-CaM PPI inh = mutant huntingtin-calmodulin interaction inhibitors – biochemical, AlphaScreen, primary screen; AlphaScreen His-mHTT/GST-CaM binding, luminescence; inhibition, % at 15 µM; 3.6% of 190,000 active;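 note: 0% = both proteins with DMSO and 100% = one protein alone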
* = called active by the depositor; . = not tested or not shown; ! = a repeat was not active. Cut-off read from the data, not from the text of the source: active = inhibition above about 50%; inactive = the rest.

SMILES	Pf apPOL block	mHTT-CaM PPI inh
COc1cc2c(cc1OC)C(C(=O)Nc1cccnc1)C1CCCCN1C2=O (stereo not drawn)	-7	0
COc1ccc(Cn2cc(C(=O)O)nn2)cc1F	-4	-5
CN(C)c1ccc(CN2CCN(c3ccccc3Cl)CC2)cc1	-8	53*
CCN(CC)c1ccc(CN2CCN(c3ccccc3)CC2)cc1	0	51*
COc1cccc(C=C2Oc3cc(OC(=O)N(C)C)ccc3C2=O)c1	0	11
O=C(O)C1Cc2cc(C(F)(F)F)ccc2N2CCCCC12 (stereo not drawn)	3	50*
CCN1CCN(CC2=CCC3CC2C3(C)C)CC1 (stereo not drawn)	2	-4
COc1ccc(NC(=O)C2c3ccccc3C(=O)N3CCCCC23)cc1OC (stereo not drawn)	2	0
Cc1nc2ccccc2c(=O)n1-c1ccccc1I	8	0
CC(C)c1cc2c(c(O)c1O)C1(C(=O)O)CCCC(C)(C)C1CC2 (stereo not drawn)	-7	.
N#Cc1c(Cl)c(Cl)nc(N2CCCNCC2)c1Cl	-9	100*
Brc1ccc(CN2CCN(c3ccccc3)CC2)cc1	-6	1
CCn1cc(C(=O)Nc2ccc(F)c(Cl)c2)c2cccnc21	0	27
O=c1[nH]c(=S)[nH]c(O)c1C=C1C=CC=N1	89*	.
OCCN(CCc1ccccc1)Cc1ccccc1	-6	-14
O=C(CN1C(=O)CN=C(c2ccccc2)c2cc(Cl)ccc21)NCc1cccc(Cl)c1	-12	91*
CC1CCC2(NC1)OC1CC3C4CCC5CC(O)CCC5(C)C4CCC3(C)C1C2C (stereo not drawn)	-8	.
COc1ccc(N2CCN(Cc3ccc(Cl)cc3)CC2)cc1	-6	34
CN(C)c1ccc(CN2CCN(Cc3ccccc3)CC2)cc1	-3	3
COc1ccc2c(c1)C1(CCN(C(=O)c3ccccc3OC)C1)C(=O)N2 (stereo not drawn)	-3	4
CC(NC(=O)c1cn(C)c2ncccc12)c1cccnc1 (stereo not drawn)	-2	-6
CCC12CN3CC(CC)(CN(C1)C3c1ccccn1)C2O (stereo not drawn)	-14	100*
O=[N+]([O-])c1ccc(N2CCNCC2)cc1NCCc1ccccc1	-3	91*
Cc1cc(C)n(C(=O)CN2C(=O)CN=C(c3ccccc3)c3cc(Br)ccc32)n1	-11	64*
CCSc1nc2ccccc2c(=O)n1-c1ccc(F)cc1	36	-14
SMILES	Pf apPOL block	mHTT-CaM PPI inh
CC(=NO)C(=O)c1ccccc1	-14	.
COc1ccc(N2CCN(Cc3ccc(Cl)c(Cl)c3)CC2)cc1	-5	65*
Cc1ccc(C2c3c(c4ccccc4oc3=O)Oc3c2c(=O)oc2ccccc32)o1	36	47
CCOc1ccccc1N1CCN(Cc2ccc(F)c(F)c2)CC1	3	-5
CCn1cc(C(=O)NCc2ccc3c(c2)OCO3)c2cccnc21	-11	12
COc1ccccc1CCNCc1cc(OC)c2c(c1)OCO2	-7	89*
